In PubChem BioAssay (EPA / NIEHS):
Inconclusive results are not listed. Calls of active or inactive are those of the source. The calls were made as follows: active = hit-call score of the fitted dose curve at least 0.9, where 1 is the maximum; inconclusive = response in the unintended direction; inactive = score below 0.9.

biological target: Retinoic acid receptor alpha (Homo sapiens) (UniProt P10276); test: ATG_RARa_TRANS: Attagene TRANS-FACTORIAL HepG2 Assay for human Retinoic Acid Receptor alpha (RARa) (AID 2283005)
Sequence (P10276 whole entry, looked up): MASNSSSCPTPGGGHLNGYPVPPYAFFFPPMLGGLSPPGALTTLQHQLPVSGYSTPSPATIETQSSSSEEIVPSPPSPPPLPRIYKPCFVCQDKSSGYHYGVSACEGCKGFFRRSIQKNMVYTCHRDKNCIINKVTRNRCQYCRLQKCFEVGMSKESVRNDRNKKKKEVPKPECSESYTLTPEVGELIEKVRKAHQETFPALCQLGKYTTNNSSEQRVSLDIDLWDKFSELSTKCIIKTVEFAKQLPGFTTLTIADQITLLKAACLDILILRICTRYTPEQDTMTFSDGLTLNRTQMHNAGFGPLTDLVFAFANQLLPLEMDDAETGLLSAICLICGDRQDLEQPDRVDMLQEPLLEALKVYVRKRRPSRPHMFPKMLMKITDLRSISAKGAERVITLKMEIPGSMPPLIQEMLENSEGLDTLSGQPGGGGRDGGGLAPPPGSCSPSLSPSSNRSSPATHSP
Protocol: ATG_TRANS is a cell-based, multiplexed-readout assay that uses HepG2, a human liver cell line, with measurements taken at 24 hours after chemical dosing in a 24-well plate.ATG_RARa_TRANS is one of 30 assay component(s) measured or calculated from the ATG_TRANS assay. It is designed to make measurements of mRNA induction, a form of inducible reporter, as detected with fluorescence intensity signals by Reverse transcription polymerase chain reaction (RT-PCR) and Capillary electrophoresis technology.Data from the assay component ATG_RARa_TRANS was analyzed into 1 assay endpoint. This assay endpoint, ATG_RARa_TRANS, was analyzed in the positive analysis fitting direction relative to DMSO as the negative control and baseline of activity. Using a type of inducible reporter, measures of mRNA for gain-of-signal activity can be used to understand the reporter gene at the transcription factor-level as they relate to the gene RARA. Furthermore, this assay endpoint can be referred to as a primary readout, because this assay has produced multiple assay endpoints where this one serves a reporter gene function. To generalize the intended target to other relatable targets, this assay endpoint is annotated to the nuclear receptor intended target family, where the subfamily is non-steroidal.
Human liver HepG2 cells are transiently transfected with multiple reporter transcription units (MRTUs) in 6-well plates using FuGene 6 reagent (Roche; 3 ml FuGene/1 mg DNA). The MRTU constructs are regulated by a cis-regulating element (promoter). […] A major difference between the CIS and TRANS system is that in CIS activities of endogenous TFs are measured, whereas the TRANS assay evaluates changes in activities of exogenous, chimeric NR-Gal4 proteins. […] At the end of 24 hour incubation, total RNA was isolated using TriZol reagent (Invitrogen). The isolated RNA is then reverse-transcribed using oligo(dT) primer and Mo-MLV reverse transcriptase (Invitrogen) with DNAse I (Ambion) treatment for 30 min. The one-tenth of the produced cDNA was amplified by PCR using Taq DNA polymerase (Invitrogen) and two reporter sequence-specific primers. The PCR products were fluorescently labeled by primer extension with 6-arboxyfluorescein (6-FAM) 5'-labeled reporter sequence-specific primer (2 min at 95 C, 20 s at 68 C and 10 min at 72 C) and these products were digested with 5U of HpaI (New England Biolabs) for 2h at 37 C. The fragments were purified using Qiaquick PCR columns (Qiagen), analyzed on an ABI 3130xL genetic analyzer (Applied Biosystems) with peak positions identified by using a set of X-rhodamine (ROX)-labeled MapMarker1000 molecular weight standards (BioVentures). The raw capillary electrophoresis data was processed using Attagraph software (Attagene).

outcome, inactive:
CC(C)COC(=O)CCCCC(=O)OCC(C)C
Oc1ccc(O)cc1
CCN(CC)CCOc1ccc(C(=C(Cl)c2ccccc2)c2ccccc2)cc1
Cc1cc(Cc2ccc(N)c(C)c2)ccc1N
O=C1OC(c2ccc(O)cc2)(c2ccc(O)cc2)c2ccccc21
Oc1ccccc1O
CC(COCC(C)OC(=O)c1ccccc1)OC(=O)c1ccccc1 (centres undefined)
Nc1nc(=S)c2[nH]cnc2[nH]1
NC=O
NC1CCCCC1
O=[Si]=O
N[C@@H](Cc1c[nH]c2ccccc12)C(=O)O
Cc1ccc(-c2cc(C(F)(F)F)nn2-c2ccc(S(N)(=O)=O)cc2)cc1
CCCCCCCCCCCCCCCCO
